Hits are enriched below; roughly 1.3% of the tested compounds scored in any of these assays.
RN4220 kill – growth inhibition of S. aureus RN4220, primary screen, OD600; hit rate 0.33% among 330,000; AID 1259311, 2017; 16 h; inhibition, % (test concentration not listed); in the data active = inhibition above about 85%
Mtb hypoxia inh – PubChem AID 1159583 | hit rate 0.1% among 300,000 | M. tuberculosis hypoxia-regulated fluorescent reporter, fluorescence | fluorescence inhibition, % (no concentration beside the values); in the data active = fluorescence inhibition mostly above about 23%, no sharp cut-off; inactive = mostly below about 17%
ugtP null kill – growth inhibition of ugtP-null S. aureus, primary screen, RN4220 ugtP deletion, OD600; 16 h; growth inhibition, % (no concentration beside the values); hit rate 0.54% among 330,000; AID 1259309, 2017; in the data active = growth inhibition above about 68%
PfHsp40 yeast – rescue of yeast from PfHsp40 toxicity, primary screen, S. cerevisiae, ATP luminescence. S. cerevisiae expressing PfHsp40, growth rescue. growth rescue, % at 12.5 µM. hit rate 0.68% among 340,000; in the data active = growth rescue above about 28%, passing the limit was not always enough; inconclusive = no clear call, values can overlap the other calls;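 also: yeast W303a lacking pdr1 and pdr3 grown in galactose medium; growth measured after three days at 30 °C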
MazEF act – activators of E. coli MazEF toxin-antitoxin RNase, primary screen, biochemical, fluorescence, uHTS; Endoribonuclease toxin MazF (Escherichia coli (strain K12)), P0AE70; FAM/BHQ RNA-DNA oligo cleavage fluorescence, 5 h; activation, % at 20 µM; hit rate 0.32% among 350,000; in the data active = activation above about 50%
TcdB GH inh – TcdB glycohydrolase inhibitors, primary screen, biochemical, single point, plate reader. inhibition, % at 9.99 µM. hit rate 0.24% among 350,000. TcdB glycohydrolase enzymatic assay. AID 652162, 2013. Toxin B (Clostridioides difficile), P18177; in the data active = inhibition above about 10%
A number is an active result; - = inactive; ? = inconclusive; . = no result shown; + = active, no number.

SMILES	RN4220 kill	Mtb hypoxia inh	ugtP null kill	PfHsp40 yeast	MazEF act	TcdB GH inh
O=C(c1cccc(COc2ccc(Cl)cc2Cl)c1)N1CCN(c2ccccn2)CC1	-	-	-	28	-	.
CC1CCC(C(C)C)C(OC(=O)Cn2c(-c3ccccc3)[n+](C)c3ccccc32)C1 (configuration not stated)	99	.	100	-	-	-
C[C@H]1CN([C@@H](C)CO)C(=O)c2cccc(NS(=O)(=O)c3ccc(Cl)cc3)c2O[C@H]1CN(C)C(=O)Nc1ccc(C(F)(F)F)cc1	.	.	.	.	.	-
CCC(=NN=C(CC)c1ccccc1)c1ccccc1	-	-	-	.	.	.
CC(=NNC(=O)Cc1c(C)[nH][nH]c1=O)c1cccc(Br)c1	-	-	-	.	.	.
CCN1C(C)=C(C)S/C1=C1\SC(=S)N(NC(C)=O)C1=O	-	-	-	-	-	-
O=[N+]([O-])c1cc(Cc2ccccc2)cc(C=Nc2ccc(N3CCOCC3)cc2)c1O	-	-	-	274	-	.
CCc1c(C2(O)CCCCC2)[nH]c2ccc(C(F)(F)F)cc12	.	.	.	351.1	-	-
O=Cc1ccccc1OS(=O)(=O)c1ccccc1	-	-	-	-	-	.
COC(OC)c1ccnc(-c2ccc(OC(=O)c3ccccc3)cc2)n1	-	-	-	-	-	-
COc1ccc2cc(/C=C3\SC(=S)NC3=O)c(N3CCOCC3)nc2c1	89	-	90	-	-	-
O=C(COC(=O)c1cc2ccccc2cc1O)NC1CCCCC1	-	-	-	-	-	-
CCOC(=O)c1ccc(NC(=S)N(Cc2cccnc2)Cc2ccco2)cc1	-	-	-	389	-	-
Cc1ccc(C(=O)NCCCNc2ccc(C(F)(F)F)cc2[N+](=O)[O-])cc1	-	-	-	-	-	-
Cc1ccc(NC(=O)C(C#N)=NNc2ccc(C(=O)O)cc2)c(C)c1	-	-	-	.	.	.
CCc1ccc(Nc2ccc3nonc3c2[N+](=O)[O-])cc1	-	-	-	-	-	-
CN1/C(=C/C=C(C#N)C#N)C(C)(C)c2ccccc21	-	-	-	-	+	-
COc1ccc(-c2nc(-c3ccncc3)no2)cc1	-	-	-	-	91	-
Cc1ccc(NN=C2CS(=O)(=O)N(C)c3ccsc32)cc1	99	-	-	.	.	.
Cc1ccn(CCC(=O)NC2CC(C)(C)Cc3c2cnn3-c2ccccc2C)n1 (configuration not stated)	-	-	-	-	-	10.1
Cc1ccc(C)c2sc(NC(=O)c3ccc(N4C(=O)CCC4=O)cc3)nc12	-	-	-	-	-	23
CCc1ccc(NC(=O)c2cc(C)on2)cc1	-	-	-	-	-	11
COc1cccc(S(=O)(=O)Nc2ccc3c(c2)[C@@H]2C[C@H](CC(=O)N(C)C)O[C@H](CO)[C@@H]2O3)c1	.	.	.	.	.	-
CCCC(=O)Nc1ccc2c(c1)OC[C@H](C)N(C(=O)CC1CC1)C[C@@H](C)[C@H](OC)CN(C)C2=O	.	.	.	.	.	-
O=C(O)c1ccc(CN2C(=O)c3cccc4c([N+](=O)[O-])ccc(c34)C2=O)cc1	-	-	97	-	-	-
SMILES	RN4220 kill	Mtb hypoxia inh	ugtP null kill	PfHsp40 yeast	MazEF act	TcdB GH inh
CC(C)NC(=O)N[C@@H]1CC[C@H](CCNC(=O)C2CCC2)O[C@H]1CO	.	.	.	.	.	-
CC(=NNc1cc(-c2ccccc2)nc(-c2ccccc2)n1)c1ccc(O)c(C)c1	98	-	99	.	.	.
COCC(=O)N1[C@H](C#N)[C@@H](c2ccc(-c3cccc(F)c3)cc2)[C@@H]1CO	.	.	.	.	.	-
Cc1ccc(S(=O)(=O)N2CCN=C2SCc2ccc(Cl)c(Cl)c2)cc1	-	-	-	-	+	.
O=C(NN=Cc1ccc(Cl)s1)c1ccccc1[N+](=O)[O-]	-	-	-	.	.	.
CCC(/C=C1\Sc2ccc(OC)cc2N1CCO)=C\c1sc2ccc(OC)cc2[n+]1CCO	99	.	96	-	-	-
COc1cc(-c2nc(=S)[nH][nH]2)cc(OC)c1OC	-	-	-	-	-	30
O=C(CCN1C(=O)/C(=C/c2ccccc2Cl)SC1=S)NC1=NCCS1	-	-	87	-	-	-

Screening data: PubChem BioAssay, several laboratories
